Screens as filed in PubChem BioAssay.
Compounds with a hit are over-represented: about 8.1% of the library has one in this group of screens.
VP16 counter = counter-screen for ROR gamma inhibitors: Gal4-VP16 reporter; Drosophila S2 Gal4-VP16 UAS-luciferase, luminescence, 20 h; Potency, µM (highest dose often 53.6 µM), for the others: at the top dose activity, negative = inhibition, actives largely listed as inhibitors; hit rate 3.5% among 310,000; AID 2546;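 note: Gal4-VP16 expression switched on by copper sulfate through the metallothionein promoter; potency is the fitted concentration of half-maximal effect; % is set by controls: 0 for no effect and ±100 for the full control effect; nearly all actives have a fitted effect of over 50% in size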
RORg inh = inhibitors of mouse ROR gamma transcriptional activity. Drosophila S2 Gal4-RORgamma UAS-luciferase reporter, 20 h. P51450. Potency, µM (series often up to 53.6 µM), for inactives: at the top dose activity change, negative = inhibition, usual class: inhibitors. hit rate 5.4% among 310,000; note: potency is the fitted concentration of half-maximal effect; % is set by controls: 0 for no effect and ±100 for the full control effect; nearly all actives have a fitted effect of over 60% in size
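ROR gamma transcriptional activity was tracked as Gal4-UAS luciferase output in stably transfected Drosophila Schneider cells, with compound added 1 hr before 700 uM copper sulfate induction and a 20 hr ambient-temperature incubation.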
PINK1 modulator = PINK1 expression modulation. PINK1 immunofluorescence, high-content cytometry, 24 h. Potency, µM (highest dose often 76.6 µM), inactives show at the top dose activation (PINK1 increase), usual class: activators. hit rate 0.2% among 410,000. AID 624263; active = well fitted activation curve with a large enough effect; inconclusive = small, poorly fitted or top-dose-only effect; cell line not stated here; note: potency is the fitted concentration of half-maximal effect; % of control where 0% means no effect; nearly all actives have a fitted effect of over 65% in size
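Readout is PINK1 immunofluorescence, quantified alongside mitochondrial, cell and nuclear markers by laser-scanning microplate cytometry. Cells from a stable line were exposed to compound titrations (5 concentrations) for 24 hours, with CCCP controls.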
Epigenetic reg = epigenetic control regulation, reporter derepression; murine LDR cells, GFP reporter derepression, 30 h; hit rate 0.2% among 280,000; Potency, µM (titrated, usually from 53.9 µM), for inactives: at the highest dose GFP activation, actives largely listed as activators; note: potency is the fitted concentration of half-maximal effect; % of control where 0% means no effect; nearly all actives have a fitted effect of over 60% in size
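Reporter derepression read as number of fluorescent GFP-positive objects, 20-120 um in size, counted by laser-scanning cytometer. Mouse LDR line with an epigenetically silenced CMV-GFP locus; compound incubation 30 h, 37 C.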
Sfp PPTase inh = inhibitors of Bacillus subtilis Sfp phosphopantetheinyl transferase. Biochemical Sfp PPTase activity, qHTS. Potency, µM, for inactives: largest response in the series, negative = inhibition, most hits filed as inhibitors. hit rate 3.5% among 310,000;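 note: the enzyme is Sfp with the accession as filed and its product quenches rhodamine fluorescence; potency is the fitted concentration of half-maximal effect; 0% = enzyme reaction without inhibitor and -100% = no enzyme wells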
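Fluorescence-quenching assay: 15 nM Sfp-PPTase preincubated 15 min at room temperature with compound, then 5 uM rhodamine-CoA and 12.5 uM BHQ-2-labelled YbbR peptide added. Fluorescence (ex 525/em 598 nm) read at start and after 30 min; difference gives rate.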
ClpP mod = qHTS Assay for Activators of ClpP. ATP-dependent Clp protease proteolytic subunit (Bacillus subtilis (strain 168)), P80244. purified B. subtilis ClpP, FRET peptide cleavage, 20 min. Potency, µM (doses to about 57.5 µM), without a hit: at the top dose activity change, negative = active. hit rate 1.9% among 340,000. AID 651965, 2013; active = well fitted falling curve with a large enough effect; inconclusive = small, poorly fitted or top-dose-only effect; inactive = no such curve, though single readings can be large or run the other way; note: potency is the fitted concentration of half-maximal effect; the source files actives as falling curves though it sought activators and does not explain the sign; nearly all actives have a fitted effect of over 65% in size
Target sequence (P80244 whole entry, looked up): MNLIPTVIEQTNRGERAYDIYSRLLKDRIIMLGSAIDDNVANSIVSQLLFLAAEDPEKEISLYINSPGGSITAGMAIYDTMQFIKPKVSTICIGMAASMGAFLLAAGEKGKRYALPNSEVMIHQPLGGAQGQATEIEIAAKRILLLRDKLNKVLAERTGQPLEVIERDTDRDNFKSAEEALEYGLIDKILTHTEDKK
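ClpP 10 microg/mL final, pH 8 Tris/KCl buffer with BSA, glycerol, Tween-20; compound pinned in; FRET-FV substrate; RT 20 min; Ex320/Em430; ΔFRET vs ADEP 5.8 microM, DMSO, no enzyme.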
Sfp inh conf = Sfp phosphopantetheinyl transferase inhibition, confirmation | Sfp PPTase enzymatic assay, qHTS titration | hit rate 79% among 380 | shares compounds with Sfp PPTase inh | Potency, µM (top dose mostly 114 µM), inactives show top-dose activity change, negative = inhibition, hits mostly inhibitors;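 note: potency is the fitted concentration of half-maximal effect; plate controls were uninhibited Sfp reaction for no effect and no enzyme control for full effect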
Target sequence (Q9F4F7 whole entry, looked up): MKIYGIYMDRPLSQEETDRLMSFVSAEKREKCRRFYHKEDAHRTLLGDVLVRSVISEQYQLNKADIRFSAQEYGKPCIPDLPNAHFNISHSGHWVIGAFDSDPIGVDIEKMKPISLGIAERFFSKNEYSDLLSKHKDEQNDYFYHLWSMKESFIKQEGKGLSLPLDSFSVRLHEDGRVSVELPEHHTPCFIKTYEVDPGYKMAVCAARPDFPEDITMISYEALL
Sfp gel assay = Inhibits Bacillus subtilis Sfp phosphopantetheinyl transferase | shares compounds with Sfp PPTase inh | purified Sfp, gel-based phosphopantetheinylation read-out | Potency, µM, hits mostly inhibitors | hit rate 20% among 210;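 active = potency below 100 µM; inconclusive = dose-dependent response but potency above 100 µM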;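 note: band intensities scaled against SCH202676 control wells before curve fitting; potency is an IC50 for inhibitors of Sfp transfer activity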
* = called active by the depositor; i = inactive; ? = inconclusive; . = not tested or not shown; [ ] = another dose, or the depositor's remark. Unless noted, calls come from the whole dose curve; as a rule, active = well fitted curve in the direction sought with a large enough effect; inconclusive = small, poorly fitted or top-dose-only effect, or another doubt; inactive = no such curve, though single readings can be large; an effect the other way counts as inactive or inconclusive.

SMILES	VP16 counter	RORg inh	PINK1 modulator	Epigenetic reg	Sfp PPTase inh	ClpP mod	Sfp inh conf	Sfp gel assay
O=C(O)CCC(=O)Nc1sc2c(c1C(=O)Nc1ccccc1)CCCCC2	1%	1%	1%	0%	13µM*	0%	15µM*	.
O=C(Cc1cccc2ccccc12)NO	.	.	0%	.	.	1%	.	.
Cn1c(=O)c(=O)n(C)c2cc(S(=O)(=O)N3CCCC3C(=O)Nc3cccc(F)c3)ccc21 (stereo not drawn)	.	.	4%	-2%	.	?	.	.
CC(C)(C)Cc1nnc(NC(=O)CSc2ccccc2)s1	-21%	-36%	4%	.	14µM*	3%	7.4µM*	.
O=C(CC(Nc1ccccc1)C(=O)O)c1ccccc1 (stereo not drawn)	7.9µM*	11µM*	0%	-3%	16µM*	0%	42µM*	i
COc1ccc(CC(=O)NCc2n[nH]c(=S)n2-c2ccc(F)cc2)cc1	3%	-14%	-1%	1%	9%	-3%	.	.
Cc1cc(C)c2oc(C(=O)Nc3c(C(=O)c4ccccc4)oc4ccccc34)cc(=O)c2c1	.	.	3%	-2%	.	-1%	.	.
CN(C)CCCSc1nc2ccccc2s1	4%	6%	1%	-1%	35µM*	-1%	?	.
O=C(Nc1c(Cl)cc(Cl)cc1-c1nc2ccccc2s1)c1ccc(Br)o1	-2%	-3%	-1%[38.3 µM]	-1%	4%	25µM*	.	.
Cc1nn(C(=O)c2ccccc2)c(C)c1Sc1ccc(Cl)cc1	.	.	?	-2%	.	-9%	.	.
Cc1ccc(-c2c3c(=O)n(C)c(=O)n(C)c3c3cnc4ccccc4n23)cc1	.	.	1%	1%	.	?	.	.
COC(=O)C1=C(C)N(Cc2ccccc2)C(=S)N[C@H]1c1cccc(F)c1	13µM*	4.5µM*	1%	.	1%	-1%	.	.
CN(C)C=Nc1ccccc1C1C=NNC1=O (stereo not drawn)	-3%	-4%	.	0%	18µM*	.	9%	.
CC(=O)c1cccc(S(=O)(=O)N2CCCC(c3nc(-c4ccc(C)o4)no3)C2)c1 (stereo not drawn)	3%	-24%[10 µM]	2%[38.3 µM]	4%	56µM*	-5%	24µM*	.
O=C(O)CNc1nc(-c2ccccc2)c2cc([N+](=O)[O-])ccc2n1	-16%	0%	0%	-1%	6.3µM*	1%	15µM*	?
CCCCOC(=O)c1c(N)n(-c2ccc(OC)cc2OC)c2nc3ccccc3nc12	.	.	-5%	0%	.	-14%	.	.
COc1cc2cc(C(c3nnnn3C3CCCC3)N3CCCCCC3)c(=O)[nH]c2cc1OC (stereo not drawn)	-2%[0.365 µM]	-26%	2%[38.3 µM]	-3%	3%	?	.	.
COc1cccc(NC(=O)Nc2cccs2)c1	5µM*	6.3µM*	-2%	3%	11µM*	-1%	30µM*	i
COc1ccc(CCN2C(=O)N(c3ccc(F)cc3)C(=O)C2CC(=O)Nc2ccc(OC)cc2)cc1 (stereo not drawn)	.	.	0%	2%	.	0%	.	.
CCCN(CCC)CCNC(=O)Cn1ncc2c([nH]c3ccc(C)cc32)c1=O	.	.	2%	-1%	.	-4%	.	.
Cc1ccc(Nc2cc(C)nc(NCc3ccccc3)n2)cc1	?	?	-1%	0%	13µM*	.	30µM*	i
O=[N+]([O-])c1ccc(O/N=[N+](\[O-])N2CCCCC2)c([N+](=O)[O-])c1	.	.	-1%	.	.	.	.	.
